For 25 compounds, activation and Potency results are on record in PubChem BioAssay (NCATS).

Records with an inconclusive call do not appear. Values without a mark were called inactive. The source made the active and inactive calls. Calls follow the shape of the dose curve; as a rule, active = well fitted curve in the direction sought with a large enough effect; inconclusive = small, poorly fitted or top-dose-only effect, or another doubt; inactive = no such curve, though single readings can be large; an effect the other way counts as inactive or inconclusive.

Experiment [1] has as its target Cellular tumor antigen p53 (Homo sapiens) (UniProt P04637). As to the kind of experiment: Primary qHTS for small molecule compounds that upregulate eGFP-tagged delta133p53alpha (in N-terminal) cells. (AID 2060322). Also: nearly all actives have a fitted effect of over 75% in size. Also: potency is read from the fitted curve at half-maximal effect.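 As to activation: cells pre-induced with doxycycline then dosed without doxycycline; series mostly up to about 56 µM; 0% = DMSO vehicle and 100% = reference activator.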 As to conditions: NCI-H358 eGFP-delta133p53alpha fluorescence, 24 h; activation: active compounds read high. In outline: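 NCI-H358 cells pre-induced 24 h with 10 ng/ml doxycycline for eGFP-delta133p53alpha, plated dox-free and exposed 24 h at 37C to titrated compounds. Fixed, Hoechst-stained; gated GFP peak intensity by laser scanning cytometry, normalized to DMSO (0%) and 57.5 uM 5-azacytidine (100%).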
A general note: Quantitative high-throughput screening tests each substance at several concentrations.

Experiment [2] concerns the target Aldehyde dehydrogenase, mitochondrial (Homo sapiens) (UniProt P05091). As to the kind of experiment: qHTS for Inhibitors of the Aldehyde Dehydrogenase Family (ALDH2) Primary screen (AID 2061308).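 Also: plate controls were vehicle for no effect and reference inhibitor for full effect; nearly all actives have a fitted effect of over 55% in size.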
The target of experiment [3] is Retinaldehyde dehydrogenase 3 (Homo sapiens) (UniProt P47895). Put plainly: qHTS for Inhibitors of the Aldehyde Dehydrogenase Family (ALDH1A3) Primary screen (AID 2061315).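 Also: plate controls were DMSO vehicle for no effect and reference inhibitor for full effect.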

Chain of Cellular tumor antigen p53 (Homo sapiens) (P04637 whole entry, looked up): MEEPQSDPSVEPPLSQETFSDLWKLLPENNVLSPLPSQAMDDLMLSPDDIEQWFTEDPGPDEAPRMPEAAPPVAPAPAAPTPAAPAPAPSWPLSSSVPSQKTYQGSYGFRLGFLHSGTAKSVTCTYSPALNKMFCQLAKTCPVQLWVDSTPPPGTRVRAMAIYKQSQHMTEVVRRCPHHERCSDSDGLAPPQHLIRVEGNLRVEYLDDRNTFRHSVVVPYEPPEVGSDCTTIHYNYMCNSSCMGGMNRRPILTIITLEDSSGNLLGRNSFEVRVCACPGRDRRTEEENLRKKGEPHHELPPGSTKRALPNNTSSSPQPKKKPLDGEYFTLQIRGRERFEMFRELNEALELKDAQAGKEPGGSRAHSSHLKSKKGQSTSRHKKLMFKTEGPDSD

Consider `C[C@@H]1O[C@@H](OC[C@H]2O[C@@H](OCC3CCC4CC3C4(C)C)[C@H](O)[C@@H](O)[C@@H]2O)[C@H](O)[C@H](O)[C@H]1O` (stereo not given in full), for which the activation in experiment [1] is 16.1%. Further, the Potency result in experiment [2] and in experiment [3] was “inactive” throughout.

With `C=C1CCC2C(C)(C(=O)O)CC(O)CC2(C)C1CC/C(C)=C/C(=O)O` (stereo not given), in experiment [1], the activation is -9.92%. For the same compound, the Potency result in experiment [2] and in experiment [3] was “inactive” throughout.

Consider `COc1ccc(-n2c(SCC#N)nc3sc4c(c3c2=O)CCCC4)cc1`, for which, in experiment [1], the activation is -16.1%. Further, the Potency entry in experiment [2] and in experiment [3] was “inactive” each time.

For `CSCC1OC(n2cnc3c(=O)[nH]cnc32)C(O)C1O` (stereo not given), the activation in experiment [1] is -8.4%. The Potency entry in experiment [2] and in experiment [3] was “inactive” each time.

For the compound `Cc1ccc(F)cc1S(=O)(=O)N[C@@H]1CCN(Cc2ccc(OC(C)C)cc2)C1`, the activation in experiment [1] was -2.39%. The Potency entry in experiment [2] and in experiment [3] was “inactive” throughout.

As to `CC(=O)NC1CC(=O)C23C(=O)NC(Cc4c[nH]c5ccccc45)C2C(C)=C(C)C(O)C3/C=C/CC(C)/C=C(/C)C(O)C1O` (stereo not given), the activation in experiment [1] is 8.93%. Further, the Potency entry in experiment [2] and in experiment [3] was “inactive” each time.

`C[C@@H]1O[C@@H](O[C@H]2[C@H](O[C@H]3[C@H](O[C@H]4CC[C@@]5(C)C(CC[C@]6(C)C5CC=C5[C@@H]7CC(C)(C)C[C@@H](O)[C@]7(C)CC[C@]56C)[C@@]4(C)CO)O[C@H](C(=O)O)[C@@H](O)[C@@H]3O)O[C@H](CO)[C@H](O)[C@@H]2O)[C@H](O)[C@H](O)[C@H]1O` (stereo not given in full): the activation in experiment [1] is -9.92%. Moreover, the Potency entry in experiment [2] and in experiment [3] was “inactive” each time.

Turning to `C[C@@H]1CC[C@]2(C(=O)O[C@@H]3O[C@H](CO[C@@H]4O[C@H](CO)[C@@H](O[C@@H]5O[C@@H](C)[C@H](O)[C@@H](O)[C@H]5O)[C@H](O)[C@H]4O)[C@@H](O)[C@H](O)[C@H]3O)CC[C@]3(C)C(=CCC4[C@@]5(C)C[C@@H](O)[C@H](O)[C@@](C)(CO)C5CC[C@]43C)C2[C@H]1C` (stereo not given in full), the activation in experiment [1] was -19.6%. Besides, the Potency result in experiment [2] and in experiment [3] was “inactive” each time.

For `COC(=O)[C@]12C(=O)C(C)=C(O)[C@@]1(C)C(C)=CC1[C@@]34CC[C@@H](OC(C)=O)C(C)(C)C3[C@H](C[C@]12C)OC4=O` (stereo not given in full), the activation in experiment [1] was 2.29%. In addition, the Potency result in experiment [2] and in experiment [3] was “inactive” in each case.

As for `C/C=C1/[C@H](O[C@@H]2O[C@H](CO)[C@@H](O)[C@H](O)[C@H]2O)OC=C(C(=O)OC)[C@H]1CC(=O)OCCc1ccc(O)c(O)c1`, the activation in experiment [1] was 5.34%. The Potency entry in experiment [2] and in experiment [3] was “inactive” in each case.

Regarding `CC1(C)CC[C@]2(C(=O)O[C@@H]3O[C@H](CO)[C@@H](O)[C@H](O)[C@H]3O)[C@H](O)C[C@]3(C)C(=CCC4[C@@]5(C)CC[C@H](O[C@@H]6OC[C@@H](O)[C@H](O)[C@H]6O)[C@@](C)(C(=O)O)C5CC[C@]43C)[C@@H]2C1` (stereo not given in full), the activation in experiment [1] was -16.8%. Further, the Potency entry in experiment [2] and in experiment [3] was “inactive” each time.

Take `CC(CCC1(O)OC2CC3C4CC=C5C[C@@H](O[C@@H]6O[C@H](CO)[C@@H](O[C@@H]7O[C@@H](C)[C@H](O)[C@@H](O)[C@H]7O)[C@H](O)[C@H]6O[C@@H]6O[C@@H](C)[C@H](O)[C@@H](O)[C@H]6O)CC[C@]5(C)C4CC[C@]3(C)[C@@]2(O)[C@@H]1C)CO[C@@H]1O[C@H](CO)[C@@H](O)[C@H](O)[C@H]1O` (stereo not given in full): the activation in experiment [1] was -8.04%. For the same compound, the Potency entry in experiment [2] and in experiment [3] was “inactive” throughout.

Regarding `CC1=CC(=O)CC(C)(C)C1CCC(C)O[C@@H]1O[C@H](CO[C@@H]2OC[C@@H](O)[C@H](O)[C@H]2O)[C@@H](O)[C@H](O)[C@H]1O` (stereo not given in full), the activation in experiment [1] was -10.7%. The Potency entry in experiment [2] and in experiment [3] was “inactive” in each case.

For `CC(C(O)c1ccccc1)N(C)CCOC(c1ccccc1)c1ccccc1` (stereo not given), the Potency in experiment [1] is 21.9 µM (active). Besides, the Potency result in experiment [2] and in experiment [3] was “inactive” each time.

Regarding `CC1(CO)CCCC2(C)C1C(OC(=O)c1ccccc1)CC1C(=O)OCC12O` (stereo not given), the activation in experiment [1] is -20.6%. In addition, the Potency entry in experiment [2] and in experiment [3] was “inactive” in each case.

Regarding `CCC(=O)N[C@@H]1Cc2ccccc2[C@H](c2ccccc2)C1`, in experiment [1], the activation is -0.333%. The Potency entry in experiment [2] and in experiment [3] was “inactive” throughout.

Consider `CC[C@@H](C)[C@H](N)C(=O)N1Cc2ccccc2C1`, for which the activation in experiment [1] was 3.82%. The Potency result in experiment [2] and in experiment [3] was “inactive” each time.

On to `CC[C@H]1OC(=O)[C@H](C)[C@@H](OC2C[C@@](C)(OC)[C@@H](O)[C@H](C)O2)[C@H](C)[C@@H](OC2O[C@H](C)C[C@H](NC)[C@H]2O)[C@](C)(O)C[C@@H](C)CN(C)[C@H](C)[C@@H](O)[C@]1(C)O` (stereo not given in full), for which the activation in experiment [1] is 4.33%. The Potency entry in experiment [2] and in experiment [3] was “inactive” in each case.

For `COc1c2c(c(C)c3c1C(=O)OC3)OC1(C)CC(O)C34OC(OC)(CC(OC(C)=O)C3(C)C1C2)OC4(C)C` (stereo not given), the activation in experiment [1] is -5.36%. Besides, the Potency entry in experiment [2] and in experiment [3] was “inactive” in each case.

With `COc1nc2sc(C(=O)NC3CC3)c(N)c2c(C)c1Cl`, in experiment [1], the activation is -6.33%. The Potency result in experiment [2] and in experiment [3] was “inactive” throughout.

On to `Cc1nc(Nc2n[nH]c3c2CN(C(=O)NC(CN(C)C)c2ccccc2)C3(C)C)c2sccc2n1` (stereo not given), for which the Potency in experiment [1] is 10.7 µM (active). Besides, the Potency result in experiment [2] and in experiment [3] was “inactive” in each case.

For `CC(C)c1nc(N(C)S(C)(=O)=O)nc(-c2ccc(F)cc2)c1/C=C/[C@@H](O)C[C@@H](O)CC(=O)O`, in experiment [1], the activation is -19%. Also, the Potency entry in experiment [2] and in experiment [3] was “inactive” each time.

In the case of `CC1(C(=O)O)CCCC2(C)C3CCC4CC3(CCC12)CC4=O` (stereo not given), the activation in experiment [1] is 16.1%. In addition, the Potency result in experiment [2] and in experiment [3] was “inactive” throughout.

In the case of `COc1ccc(/C=C/C(=O)O[C@@H]2[C@@H](OC(C)=O)[C@@H](OC(C)=O)[C@H](O[C@H]3[C@@H]4C=CO[C@@H](O[C@@H]5O[C@H](CO)[C@@H](O)[C@H](O)[C@H]5O)[C@@H]4[C@@]4(CO)O[C@@H]34)O[C@H]2C)cc1`, the activation in experiment [1] is 5.34%. The Potency result in experiment [2] and in experiment [3] was “inactive” in each case.

As to `Cc1ccc(Cc2c(C)nc3nc(SCC(=O)NCCN4CCNCC4)nn3c2C)cc1`, the activation in experiment [1] was -9.67%. In addition, the Potency result in experiment [2] and in experiment [3] was “inactive” each time.
